Experimental data published in PubChem BioAssay (NCI).
Compounds without any hit were thinned out: in the full panel of roughly 83,000, 20% have a hit.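 Assay: single dose, 48 h. Readout: percent growth (0 = no net growth; negative = cell death). Active: <10.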 A number with no mark means an inactive call. Active and inactive are the calls of the source.

Key:
Test in all cases: NCI-60 one-dose screen, 48 h (100 = growth as untreated, 0 = no growth, -100 = all killed)
Conditions in all cases: 10 µM unless noted
SR leukemia = test system: SR leukemia
RPMI-8226 leukemia = test system: RPMI-8226 leukemia
OVCAR-8 ovarian = test system: OVCAR-8 ovarian
OVCAR-5 ovarian = test system: OVCAR-5 ovarian
OVCAR-4 ovarian = test system: OVCAR-4 ovarian
SK-OV-3 ovarian = test system: SK-OV-3 ovarian
IGROV1 ovarian = test system: IGROV1 ovarian
OVCAR-3 ovarian = test system: OVCAR-3 ovarian
HS 578T breast = test system: HS 578T breast
NCI/ADR-RES ovarian = test system: NCI/ADR-RES ovarian
T-47D breast = test system: T-47D breast
BT-549 breast = test system: BT-549 breast
MDA-MB-435 melanoma = test system: MDA-MB-435 melanoma
SW-620 colon = test system: SW-620 colon
MCF7 breast = test system: MCF7 breast
HCT-116 colon = test system: HCT-116 colon
HCC-2998 colon = test system: HCC-2998 colon
KM12 colon = test system: KM12 colon

SMILES | growth (SR leukemia) | growth (RPMI-8226 leukemia) | growth (OVCAR-8 ovarian) | growth (OVCAR-5 ovarian) | growth (OVCAR-4 ovarian) | growth (SK-OV-3 ovarian) | growth (IGROV1 ovarian) | growth (OVCAR-3 ovarian) | growth (HS 578T breast) | growth (NCI/ADR-RES ovarian) | growth (T-47D breast) | growth (BT-549 breast) | growth (MDA-MB-435 melanoma) | growth (SW-620 colon) | growth (MCF7 breast) | growth (HCT-116 colon) | growth (HCC-2998 colon) | growth (KM12 colon)
C=CC1(C)C(O[Si](C)(C)C(C)(C)C)CC2C3OC(=O)NC31c1cccc3c1[C@H](C(=O)N3C)C2(C)C (stereo partly specified) | 24.4% | 7.41% (active) | 55.1% | 75.8% | 55.1% | 86.6% | 80.9% | 52.7% | 79.2% | 60.5% | 23.8% | 53.8% | 56.2% | 64.6% | 27.7% | 38.6% | 69.1% | 50.5%
O=C(NCc1ccc2c(c1)OCO2)NCC1CCCC(CNC(=O)NCc2ccc3c(c2)OCO3)C1 (stereo unspecified) | 95.2% | 102% | 100% | 108% | 96.1% | 99.1% | 106% | 108% | 97.1% | 104% | 86.7% | 96.3% | 95.9% | 98% | 101% | 101% | 102% | 105%
O=C(/C=C/c1ccccc1)Nc1ncc(Cc2ccccc2)s1 | 15.3% | 20.2% | 23.7% | 18.5% | 14.1% | 15.4% | 26.1% | -34.1% (active) | 10.4% | 2.68% (active) | 26.1% | 42.9% | -40.9% (active) | 24.6% | 17.2% | 11.6% | 11.9% | 6.06% (active)
CN(C)c1ccc(-c2cc(-c3ccc(Nc4nc(Nc5ccc(Cl)cc5)nc(Nc5ccc(Cl)cc5)n4)cc3)nc(N)c2C#N)cc1 | 40.6% | -27.1% (active) | 68% | 87.1% | 88.5% | 102% | 55% | 88.3% | 82.5% | 78% | 41.3% | 95.6% | 84% | 92.8% | 41.9% | 60.5% | 107% | 74.1%
CC(C)(C)c1cc(C=Nc2cccc(C(F)(F)F)c2)c(O)c(C(C)(C)C)c1 | 77.7% | 74.5% | 88.1% | 105% | 97.3% | 100% | 105% | 95% | 102% | 99.9% | 88.5% | 106% | 108% | 101% | 97.7% | 94.1% | 108% | 102%
CCc1ccc(CCC(=O)Nc2ncc(Cc3ccc(Cl)cc3)s2)o1 | 18.4% | 31.5% | 31.3% | 52.1% | 63.8% | 37.4% | 34.8% | 1.07% (active) | 2.63% (active) | 17.3% | 37% | 61.3% | -64.3% (active) | 18.6% | 20% | 29.3% | 46.9% | 21.6%
COc1ccc(/C=C/C(=O)c2ccc(NC(=O)CSc3nnc(-c4cc(-c5ccccc5)nc5ccccc45)n3-c3ccccc3)cc2)cc1 | 79.7% | 96.6% | 93.5% | 93.4% | 96% | 109% | 111% | 102% | 93.1% | 97.1% | 80.3% | 96.3% | 97.9% | 96.6% | 93.7% | 98.7% | 107% | 89.5%
O=C1/C=C/[C@@H](O)[C@@H]2C[C@@H](O)C[C@H]2/C=C/CCC[C@H](CCOCc2ccccc2)O1 | -7.43% (active) | 11.5% | 9.04% (active) | 8.12% (active) | 25.8% | 31.3% | 15.1% | -45.8% (active) | 23.8% | 6.93% (active) | 15.6% | 7.15% (active) | 7.86% (active) | -23.8% (active) | -10.3% (active) | -71.1% (active) | 3.47% (active) | -60.5% (active)
COc1cc(Nc2ncccc2NC(=O)c2cn(Cc3cccc(Oc4ccccc4)c3)nn2)cc(OC)c1 | 40.8% | 71.6% | 87.8% | 107% | 92.7% | 96.2% | 99.3% | 85.3% | 79.3% | 76% | 65% | 85.5% | -6.08% (active) | 86.1% | 49.3% | 91.1% | 71.6% | 62.2%
CN1CCN(Cc2ccc(NC(=O)c3cncc(C#Cc4cncc5ncccc45)c3)cc2C(F)(F)F)CC1 | -37.7% (active) | 9.58% (active) | 28.1% | 25.2% | 17.3% | -3.03% (active) | 1.13% (active) | 36.3% | -5.88% (active) | 30.9% | 60.9% | 38.6% | 10.6% | -26.7% (active) | 13.7% | -58.3% (active) | 13.9% | 10.7%
COC(=O)C1=C(C)NC(C)=C(C(=O)OCC(C)C)C1c1ccccc1[N+](=O)[O-] (stereo unspecified) | 20.3% | 53.1% | 61.6% | 98.7% | 51.8% | 82.7% | 56.9% | 56.5% | 112% | 48.8% | 56.1% | 59.5% | 54.8% | 29.4% | 72.7% | 30.1% | 83.5% | 27.4%
O=C1/C(=C/c2ccccc2[N+](=O)[O-])COc2ccc(O)cc21 | 22.2% | 3.29% (active) | 6.3% (active) | -19% (active) | 15.6% | 77.7% | -0.209% (active) | 7.73% (active) | 5.1% (active) | 2.55% (active) | 18% | 26.7% | -34.2% (active) | -57.8% (active) | 10.9% | -13.8% (active) | 29% | 25.4%
CN1CCN(C(=O)c2cc(-c3ccc4ncnc(N5CCc6cc(F)c(Cl)cc65)c4c3)cnc2N)CC1 | 14.7% | -25.7% (active) | 10.3% | 9.22% (active) | -12.7% (active) | 10.9% | -33.4% (active) | -42.8% (active) | -17.2% (active) | 8.74% (active) | -1.85% (active) | -20.4% (active) | -2.06% (active) | 4.9% (active) | 4.21% (active) | -30.3% (active) | -7.55% (active) | 10.7%
CC/C(Cc1ccccc1)=C(\c1ccc(OCCN2CCCCCC2)cc1)c1ccc(OC(=O)NCc2ccccc2)cc1 | -21.1% (active) | 30.8% | 58.9% | 80.9% | 57% | 88.6% | 63.5% | 89.8% | 78.6% | 74% | 40.9% | 81.9% | 79.6% | 64.5% | 13.7% | 2.8% (active) | 65.2% | 67.9%
COc1ncc2cc1NS(=O)(=O)c1cccc(c1)C(=O)NCC1=CC=C(S1)c1ncnc3c1SC2=C3C | -3.91% (active) | -31.3% (active) | 20.6% | -26.2% (active) | -24.1% (active) | 5.33% (active) | -24.5% (active) | -73.1% (active) | 12.7% | 10.6% | -29% (active) | -52.7% (active) | -28.6% (active) | 3.04% (active) | -12.5% (active) | -31.8% (active) | -43.1% (active) | -62.1% (active)
COc1cc(C(=O)C(=O)c2cc(OC)c(O)c(OC)c2)cc(OC)c1O | 103% | 91.3% | 102% | 97% | 101% | 103% | 117% | 103% | 110% | 101% | 98.1% | 120% | 103% | 105% | 96.5% | 104% | 92.1% | 107%
OC(c1ccccc1)(c1ccccc1)c1ccccc1-c1ccccc1 | 95.2% | 82.9% | 96.7% | 94.7% | 80.4% | 86.6% | 91.2% | 101% | 94.2% | 85.5% | 69.8% | 104% | 108% | 82.4% | 83.5% | 72.1% | 88.5% | 93.6%
